Measured values taken from PubChem BioAssay AID1578 (Sanford-Burnham Center for Chemical Genomics, 2009).
Among all 290,000 compounds or so, about 3,000 (1%) were called active. What follows is part of a selection rich in actives, with near analogues and random picks from the rest. Unmarked numbers belong to inactive results. Rule as the data show it: active = inhibition mostly above about 36% (no sharp cut-off); inactive = mostly below about 34%.

Assay: inhibition of NOD1-driven NF-kB reporter – cell-based, luminescence, uHTS, primary screen (AID 1578);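 also: HEK-293T reporter cells stimulated with the NOD1 agonist gamma-tri-DAP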
Conditions: NOD1-driven NF-kB luciferase reporter cells, at 4 µM, stronger effect = higher value

First: O=C(O)CCCCCNC(=O)CCn1cnc2ccccc2c1=O
Second: N#CCn1cnc2sc(-c3ccccc3)cc2c1=O
The inhibition of the first is higher: 21.1% for the first, -27.8% for the second.

Going from COc1cc(OC)cc(-c2nnc(SCC(=O)Nc3cccc(C(=O)O)c3)s2)c1 to COc1cc(-c2cc(-c3ccccc3)nc(SCC(=O)O)c2C#N)cc(OC)c1OC, the inhibition rises from -32.1% to -3.4%.

Going from O=C(c1ccc(Cl)cc1)N1CCN(CCc2ccccn2)CC1 to CCN1CCN(C(=O)c2cc(COc3ccc4ncccc4c3)on2)CC1, the inhibition rises from -13% to 26.3%.

Going from COc1cc(/C=C2/C(=O)NN(c3ccccc3)C2=O)cc(Br)c1O to COc1cc(/C=C2/C(=O)NN(c3ccc(F)cc3)C2=O)cc(Cl)c1O, the inhibition falls from 15.4% to 12.2%.

First: OCC[C@@H]1C[C@H](O)[C@@H](O)[C@]2(Cc3ccccc3CO2)O1
Second: C=C1CCC[C@]2(C)C[C@H]3OC(=O)C(CN[C@@H](C)c4ccccc4)[C@H]3CC12 (stereo partly drawn)
The inhibition of the first is higher: 15% for the first, -16.5% for the second.

First: COc1ccc(C(=O)N(CCc2ccccc2)Cc2ccccc2)c(OC)n1
Second: COc1ccccc1OC(=O)Cc1cccc2ccccc12
The inhibition of the first is lower: -5.7% for the first, 63.8% for the second.

Compared with O=C(c1cc(COc2ccc3ncccc3c2)on1)N1CCC(O)CC1, CCC(O)C1CCN(C(=O)c2cc(COc3ccc4ncccc4c3)on2)CC1 (stereo not drawn) is higher in inhibition: 0.3% for the first, 52.9% for the second.

First: Cc1ccc(OCc2cc(C(=O)NCc3cc(F)ccc3C)no2)cn1
Second: CC(NC(=O)c1cc(COc2ccc3ncccc3c2)on1)c1ccc(F)cc1 (stereo not drawn)
The inhibition of the first is lower: -13.5% for the first, 7.2% for the second.

Compared with O=C(c1cc(COc2ccc3ncccc3c2)on1)N1CCCC1, O=C(NC1CCCC1)c1cc(COc2ccc3ncccc3c2)on1 is higher in inhibition: 19.1% for the first, 26.8% for the second.

First: CC(=O)c1ccc(OCc2cc(C(=O)NC3CCCCC3)no2)cc1
Second: CC(=O)c1ccc(NC(=O)C2CCCN(C(=O)c3ccc(Cl)cc3)C2)cc1 (stereo not drawn)
The inhibition of the first is lower: -46.8% for the first, -22.6% for the second.

Compared with CS(=O)(=O)N1CCN(c2ccccc2NC(=S)NC(=O)c2ccccc2[N+](=O)[O-])CC1, Cc1ccc(NC(=S)NNC(=O)c2ccc(N3CCOCC3)c([N+](=O)[O-])c2)cc1C is higher in inhibition: -7.4% for the first, -2.1% for the second.

Going from O=C(COC(=O)CNS(=O)(=O)c1ccccc1)Nc1ccc(Cl)cn1 to COc1ccc(-c2csc(NC(=O)CCS(=O)(=O)c3ccccc3)n2)c(OC)c1, the inhibition rises from -21% to -13.4%.

Compared with Cc1cc(C)n(-c2ccc(C(=O)Nc3sccc3C(N)=O)cc2)n1, Cc1csc(NC(=O)c2ccc(=O)[nH]c2)n1 is higher in inhibition: -77.9% for the first, -4.6% for the second.

Compared with COc1ncnc2c1oc1nc(C(C)C)c3c(c12)CC(C)(C)OC3, CCOc1cc(C2Nc3ccccc3NC3=C2C(=O)CC(C)(C)C3)ccc1O (stereo not drawn) is lower in inhibition: -12.3% for the first, -14.4% for the second.

First: CCN(CC)S(=O)(=O)c1cccc(N=Nc2sc(N)nc2C)c1
Second: Cc1ccc2sc(N(CCN(C)C)C(=O)c3ccc(S(=O)(=O)N4CC(C)OC(C)C4)cc3)nc2c1C (stereo not drawn)
The inhibition of the first is higher: 1.1% for the first, -6.4% for the second.

Compared with N#Cc1ccc(OCC(O)CS(=O)(=O)c2ccccc2)cc1 (stereo not drawn), Cc1ccc(NC(=O)CCOc2ccccc2)cc1 is higher in inhibition: -22.8% for the first, -12.7% for the second.

Compared with O=C1CCCN1S(=O)(=O)c1ccc(F)cc1, CN1CCC(N(C)S(=O)(=O)c2ccc(NC(=O)COc3ccc(F)cc3Cl)cc2)CC1 is lower in inhibition: 5.5% for the first, -16.5% for the second.

Going from CCOc1ccc(NC(=O)C2CCCN(S(=O)(=O)c3ccc4c(c3)CC(C)N4C(C)=O)C2)cc1 (stereo not drawn) to O=C(NCc1ccccc1)C1CCCN(S(=O)(=O)c2ccc(-n3cnnn3)cc2)C1 (stereo not drawn), the inhibition rises from -4% to 34.5%.

First: COn1c(-c2ccccc2)nc2ccc(Cl)cc21
Second: NC(=O)CSc1nc(-c2ccccc2)nc2ccccc12
The inhibition of the first is lower: -72.4% for the first, -12.4% for the second.

Compared with Cc1cc(C(=O)N/N=C/c2c(C)nn(-c3ccccc3)c2Cl)n[nH]1, CN(C)C=NC(=O)c1cc(C(=O)c2ccccc2Cl)c[nH]1 is higher in inhibition: -4.6% for the first, -1.9% for the second.

First: CC(=O)N(C(C)=O)S(=O)(=O)c1ccc(N=NN2CCOCC2)cc1
Second: CC(=O)c1ccc(N2CCN(C(=O)CN(C)S(=O)(=O)c3cnc[nH]3)CC2)cc1
The inhibition of the first is lower: -25.7% for the first, -22.7% for the second.

First: O=C(Nc1ccccc1C(=O)Nc1cccnc1)c1ccccc1
Second: O=C(/C=C\Nc1ccccn1)c1ccccc1
The inhibition of the first is higher: -11.8% for the first, -49.1% for the second.

First: Cc1ccc2c(c1)C1CN(C)CCC1N2C(=S)Nc1ccc(Cl)cc1Cl (stereo not drawn)
Second: Cc1ccc2c(c1)C1CN(C)CCC1N2C(=S)NC(=O)c1ccc(Cl)cc1Cl (stereo not drawn)
The inhibition of the first is higher: 13% for the first, -10.8% for the second.

Compared with Cc1nonc1NC(=O)CSc1nc(C23CC4CC(CC(C4)C2)C3)nc2ccccc12, CC(C)c1cccc(C(C)C)c1NC(=O)Cn1c(=O)cnc2ccccc21 is lower in inhibition: 2.5% for the first, -9.4% for the second.

First: CCC(C)NC(=O)C(Cc1ccccc1)n1cccc1 (stereo not drawn)
Second: O=C1CN(C(=O)NCC(=O)N[C@H](Cc2ccccc2)C(=O)O)c2ccccc2N1
The inhibition of the first is higher: -8% for the first, -34.2% for the second.

Going from CCC1Oc2ccc(C)cc2N(CC(=O)N(Cc2ccncc2)Cc2ccco2)C1=O (stereo not drawn) to CCC1Oc2ccc(C)cc2N(CC(=O)N(Cc2cccnc2)Cc2ccc(C)o2)C1=O (stereo not drawn), the inhibition rises from -36.7% to -12.7%.

Going from Cc1nn(C)c(C(=O)Nc2ccc(Br)cc2F)c1Br to O=C(NNc1ccc(F)cc1F)C1CCC1, the inhibition falls from 46% to -1.9%.

First: CCOP(=O)(OCC)C(NC(=O)Nc1ccccc1)c1ccccc1 (stereo not drawn)
Second: O=C(/C=C/c1ccccc1)c1ccccn1
The inhibition of the first is higher: -11.6% for the first, -15.9% for the second.

First: COc1ccc2[nH]c(C)cc(=O)c2c1
Second: COc1ccc2c(c1)c1ccc3c(c1n2C)C(=O)C=CC3=O
The inhibition of the first is lower: -7.4% for the first, 0.4% for the second.

First: COc1ccc(C(O)(C(C)C)C(CN2CCOCC2)c2ccccc2)cc1 (stereo not drawn)
Second: Cc1nn(C(C)(C)C)c(OC(=O)c2ccco2)c1Sc1ccccc1
The inhibition of the first is higher: 5.4% for the first, -2.8% for the second.

Compared with CN(C)C=NC(=O)c1cc(C(=O)c2ccc(Cl)cc2)c[nH]1, Cc1ccc(CN(C(=O)c2ccc([N+](=O)[O-])cc2)C2CCS(=O)(=O)C2)o1 (stereo not drawn) is lower in inhibition: 38.4% for the first, -50% for the second.

Compared with Cc1nn(C(C)(C)C)c(OC(=O)c2ccc(Br)o2)c1Sc1ccccc1, O=C(/C=C/c1ccccc1Br)c1ccc2c(c1)OCO2 is lower in inhibition: 19.3% for the first, -20% for the second.

Compared with Cc1ccc(C2(C)NC(=O)N(CC(=O)Nc3cc(S(=O)(=O)N(C)C)ccc3C)C2=O)cc1 (stereo not drawn), Cc1cc(C)c(NC(=O)COC(=O)c2cc([N+](=O)[O-])ccc2N2CCOCC2)c(C)c1 is lower in inhibition: -19.4% for the first, -25.6% for the second.

Going from O=C(/C=C\Nc1ccc2c(c1)OCO2)c1ccc2c(c1)OCO2 to O=C(/C=C\Nc1ccc2c(c1)OCO2)c1cccs1, the inhibition falls from -48.7% to -64.5%.

First: O=C(/C=C/c1ccc2c(c1)OCO2)c1ccccn1
Second: O=C(NC1CCSC1=O)c1ccccc1 (stereo not drawn)
The inhibition of the first is lower: -6.5% for the first, 18.9% for the second.

Compared with COc1ccc(Br)cc1C1CC(=O)C(C)C(c2cc(Br)ccc2OC)N1 (stereo not drawn), COc1ccc(/C=N/NC(=O)CSCc2ccc([N+](=O)[O-])cc2)cc1OC is higher in inhibition: -12% for the first, -10.4% for the second.

Going from CCOc1ccc(Nc2ccnc3cc(Cl)ccc23)cc1 to Clc1ccc(NNc2ccnc3cc(Cl)ccc23)cc1, the inhibition falls from 5.9% to -35.6%.

Going from NC(=S)NNc1ccnc2cc(Cl)ccc12 to O=C(NNc1cc(Cl)ccc1Cl)C1CCC1, the inhibition rises from -8.6% to -7.1%.

Going from Clc1ccc(CNC2CCCC2)cc1 to CCc1ccccc1NC(=S)NCCSc1ccc(Cl)cc1, the inhibition falls from 9.1% to -3.7%.

Going from CCOC(=O)C1CCCN(C(=O)CCNS(=O)(=O)c2cc(Br)cnc2N)C1 (stereo not drawn) to Cc1c(C(C)C)c(=O)n(-c2ccc(S(=O)(=O)NC3CC3)cc2)n1C, the inhibition falls from -11.8% to -14.8%.

First: CCOc1ccc(N2C(=O)CC(NCCNc3ccc(C(=O)c4cccs4)cc3)C2=O)cc1 (stereo not drawn)
Second: Cc1c(C(C)C)c(=O)n(-c2ccc(S(=O)(=O)NC(C)C)cc2)n1C
The inhibition of the first is lower: -13.5% for the first, 8.6% for the second.

With C=C1CCC[C@]2(C)C[C@H]3OC(=O)C(CN(C)CC(OC)OC)[C@H]3CC12 (stereo partly drawn) the inhibition was -4.9%.

With O=C(NC1CCCCCCC1)c1cc(COc2ccc3ncccc3c2)on1 the inhibition was 44.4% (active).
With Cc1ccc(F)cc1CNC(=O)c1cc(COc2ccc3ncccc3c2)on1 the inhibition was 59.8% (active).
For Cc1ccc2c(c1)C1CN(C)CCC1N2C(=S)NC(=O)c1ccc(Br)cc1 (stereo not drawn), the inhibition was 61.2% (active).
In the case of NC(=O)CSc1nc(C23CC4CC(CC(C4)C2)C3)nc2ccccc12, the inhibition is reported as 58.4% (active).
With CCC1Oc2ccc(C)cc2N(CC(=O)N(Cc2cccnc2)Cc2cccc(F)c2)C1=O (stereo not drawn) the inhibition was 34.6% (active).
In the case of COc1ccc2[nH]c3c4c(ccc3c2c1)C(=O)C=CC4=O, the inhibition is reported as 51% (active).
In the case of CN(C)C=NC(=O)c1cc(C(=O)c2ccc(Cl)cc2Cl)c[nH]1, the inhibition is reported as 59.7% (active).
For Cc1nn(C(C)(C)C)c(OC(=O)c2cccs2)c1Sc1ccccc1, the inhibition was 68.5% (active).
With O=C(/C=C\Nc1ccccc1Br)c1ccc2c(c1)OCO2 the inhibition was 59.6% (active).
With O=C(/C=C/Nc1ccccc1Br)c1ccccn1 the inhibition was 84.5% (active).
For O=C(/C=C\Nc1ccc2c(c1)OCO2)c1ccccn1, the inhibition was 70.6% (active).
In the case of O=C(NNc1ccnc2cc(Cl)ccc12)C1CCCCC1, the inhibition is reported as 47.5% (active).
For Oc1ccc(Nc2ccnc3cc(Cl)ccc23)cc1, the inhibition was 53.4% (active).
With C=C1CCC[C@]2(C)C[C@H]3OC(=O)C(CN(Cc4ccc(OC)c(OC)c4)CC(C)O)[C@H]3CC12 (stereo partly drawn) the inhibition was 33.5% (active).
With Cc1c(C(C)C)c(=O)n(-c2ccc(S(=O)(=O)NCc3ccccc3)cc2)n1C the inhibition was 44.6% (active).
